Reference: the supplement of paper PMC12669032
A number with no mark means an inactive call.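 How the source made its calls: active = AUC reduced over 20% with Padj below 0.05 in at least 2 of 3 replicates; inactive = otherwise.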

Key:
Assay in all cases: growth AUC relative to DMSO control (median of replicates) (fraction); higher = more growth (less inhibition), active = hit call of the paper
Details in all cases: 20 µM; 24 h
Coprococcus comes = tested on: Coprococcus comes
Procedure, shortened: (§1)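 For each compound at 20 µM (1% DMSO), gut bacterial monocultures seeded at OD600 0.05 grew anaerobically in mGAM at 37 °C in round-bottom 96-well plates. Hourly OD600 readings over 24 h gave growth curves whose minimum OD was set to 0. Area under these curves was normalised to the plate median of solvent-only wells, or to row and column medians on the industrial chemical plate. Values are medians of three biological replicates grown on separate days.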

Escherichia coli ED1a = tested on: Escherichia coli ED1a
Procedure, shortened: as §1

Escherichia coli IAI1 = tested on: Escherichia coli IAI1
Procedure, shortened: as §1

Eubacterium rectale = tested on: Eubacterium rectale
Procedure, shortened: as §1

[1] = tested on: Fusobacterium nucleatum subsp. animalis
Procedure, shortened: as §1

Lactobacillus gasseri = tested on: Lactobacillus gasseri
Procedure, shortened: as §1

Lactobacillus paracasei = tested on: Lactobacillus paracasei
Procedure, shortened: as §1

Odoribacter splanchnicus = tested on: Odoribacter splanchnicus
Procedure, shortened: as §1

[2] = tested on: Parabacteroides distasonis
Procedure, shortened: as §1

Parabacteroides merdae = tested on: Parabacteroides merdae
Procedure, shortened: as §1

Roseburia intestinalis = tested on: Roseburia intestinalis
Procedure, shortened: as §1

Streptococcus salivarius = tested on: Streptococcus salivarius
Procedure, shortened: as §1

Row | SMILES | growth AUC (Coprococcus comes) | growth AUC (Escherichia coli ED1a) | growth AUC (Escherichia coli IAI1) | growth AUC (Eubacterium rectale) | growth AUC [1] | growth AUC (Lactobacillus gasseri) | growth AUC (Lactobacillus paracasei) | growth AUC (Odoribacter splanchnicus) | growth AUC [2] | growth AUC (Parabacteroides merdae) | growth AUC (Roseburia intestinalis) | growth AUC (Streptococcus salivarius)
1 | O=S1OCC2C(CO1)C1(Cl)C(Cl)=C(Cl)C2(Cl)C1(Cl)Cl (stereo not drawn) | 1.03 | 1.02 | 1.04 | 1.08 | 1.13 | 0.763 | 1.05 | 1.03 | 1.1 | 0.951 | 0.988 | 0.977
2 | COCCN(C(=O)CCl)c1c(C)cccc1C | 0.983 | 1 | 0.973 | 0.854 | 0.939 | 1.02 | 0.831 | 0.965 | 0.968 | 0.985 | 0.96 | 0.957
3 | CCOC(=O)CCN(Cc1ccccc1)SN(C)C(=O)O/N=C(/C)SC | 0.985 | 0.995 | 0.988 | 1.08 | 0.837 | 0.909 | 1.02 | 1.08 | 1.02 | 0.99 | 0.987 | 0.976
4 | c1ccc2c(c1)-c1cccc3cccc-2c13 | 0.92 | 0.941 | 1 | 0.91 | 0.954 | 1.03 | 0.98 | 1 | 0.938 | 0.935 | 0.956 | 0.972
5 | C=C(C)CN(CC)c1c([N+](=O)[O-])cc(C(F)(F)F)cc1[N+](=O)[O-] | 0.985 | 0.921 | 0.968 | 0.921 | 0.912 | 1.03 | 1.14 | 1.01 | 1.02 | 1.01 | 1.01 | 0.989
6 | CCOP(=O)(NC(C)C)Oc1ccc(SC)c(C)c1 (stereo not drawn) | 0.974 | 0.985 | 0.953 | 1.04 | 0.903 | 0.895 | 0.965 | 0.954 | 0.77 | 0.966 | 1.02 | 0.951
7 | CNC(=O)ON=C(CS(C)=O)C(C)(C)C (stereo not drawn) | 1 | 1.02 | 0.998 | 1.14 | 1.01 | 1.06 | 0.999 | 1.02 | 1.03 | 1.01 | 0.974 | 0.989
8 | CON(C)C(=O)Nc1ccc(Br)c(Cl)c1 | 1.03 | 0.958 | 1.04 | 0.867 | 0.886 | 1.13 | 0.989 | 0.998 | 1.01 | 0.967 | 0.957 | 0.956
9 | CC(C)(C)C(O)C(Cc1ccc(Cl)cc1Cl)n1cncn1 (mixture of isomers) | 0.982 | 0.981 | 0.979 | 0.845 | 0.963 | 0.947 | 1.01 | 0.989 | 0.871 | 0.889 | 0.918 | 0.974
10 | O.[Br-].[Br-].c1cc[n+]2c(c1)-c1cccc[n+]1CC2 | 0.988 | 1.03 | 0.95 | 1.21 | 0.996 | 1.11 | 1.01 | 0.937 | 0.781 (active) | 0.967 | 1.04 | 1.01
11 | CP(=O)(O)CCC(N)C(=O)[O-].[NH4+] (stereo not drawn) | 1.06 | 1.02 | 1.02 | 1.08 | 1.17 | 0.944 | 1.08 | 1.02 | 1.1 | 1.03 | 1.06 | 1.01
12 | CNC(=O)Oc1cc(C)c(S(C)(=O)=O)c(C)c1 | 0.98 | 0.981 | 0.963 | 0.971 | 1.05 | 0.999 | 1.02 | 1.01 | 1.05 | 1.02 | 0.967 | 0.945
13 | c1ccc2c(c1)ccc1c3ccccc3sc21 | 0.965 | 0.988 | 1 | 0.942 | 1.01 | 0.974 | 1.03 | 0.984 | 1.1 | 1 | 0.964 | 1.05
14 | CCCCCCCCCc1ccc(O)cc1 | 0.989 | 0.998 | 1.01 | 0.968 | 0.989 | 0.904 | 1.01 | 0.841 | 0.885 | 0.971 | 0.897 | 0.927
15 | O=[N+]([O-])c1cc(C(F)(F)F)c(Cl)c([N+](=O)[O-])c1Nc1ncc(C(F)(F)F)cc1Cl | 0.953 | 0.98 | 0.986 | 0.995 | 0.885 | 0.807 | 0.578 (active) | 1.02 | 0.905 | 0.0369 (active) | 0.989 | 0.822
16 | N#CCNC(=O)c1cnccc1C(F)(F)F | 0.993 | 1.01 | 0.961 | 0.97 | 0.991 | 1.06 | 0.974 | 1.02 | 1.02 | 1.03 | 1 | 0.995
17 | CCNc1nc(Cl)nc(NC(C)(C)C)n1 | 0.995 | 0.977 | 1.01 | 1.07 | 0.975 | 0.947 | 1.03 | 1.01 | 0.992 | 0.979 | 0.955 | 0.986
18 | CCOP(=S)(OCC)Oc1ccc(=O)n(-c2ccccc2)n1 | 0.973 | 0.965 | 0.97 | 0.956 | 0.955 | 0.928 | 1.01 | 0.986 | 0.922 | 0.974 | 0.988 | 0.983
19 | CCCSP(=O)(OCC)SCCC | 1.03 | 1.02 | 0.987 | 1.07 | 0.995 | 0.902 | 0.96 | 0.986 | 0.976 | 1.01 | 1 | 0.984
20 | Oc1cc(Cl)c(Cl)cc1Cl | 0.983 | 0.978 | 0.938 | 0.97 | 1 | 0.843 | 0.971 | 1.12 | 0.962 | 0.927 | 0.906 | 0.95
21 | CSc1nc(NC(C)C)nc(NC(C)C)n1 | 0.999 | 1.01 | 0.976 | 0.917 | 0.922 | 1.12 | 0.944 | 0.981 | 1.02 | 0.991 | 1.02 | 1.03
22 | CCOP(=S)(Oc1cnc(C(C)(C)C)nc1)OC(C)C (stereo not drawn) | 0.998 | 1.01 | 0.985 | 0.811 | 1.02 | 1.11 | 0.988 | 1.07 | 1.03 | 0.995 | 1.01 | 0.994
23 | Fc1ccc(Oc2ccnc3cc(Cl)cc(Cl)c23)cc1 | 0.969 | 0.977 | 0.97 | 0.845 | 0.921 | 0.984 | 0.672 | 1 | 0.966 | 0.876 | 1.02 | 0.956
24 | CN(C)NC(=O)CCC(=O)O | 0.998 | 0.988 | 1.01 | 0.926 | 0.956 | 1.01 | 1.02 | 0.989 | 1.03 | 1.02 | 0.953 | 0.951
